Records with an inconclusive call do not appear. Unmarked numbers belong to inactive results. Activity calls are given as the source filed them. Calls come from the whole dose curve; as a rule, active = well fitted inhibition curve with a large enough effect; inconclusive = small, poorly fitted or top-dose-only effect, or effect the other way; inactive = flat fitted curve, though single readings scatter.
Target: D(1A) dopamine receptor (Homo sapiens) (UniProt P21728)
Assay: HTS Assay for Allosteric Agonists of the Human D1 Dopamine Receptor: Primary Screen for Antagonists (AID 488983); note: nearly all actives have a fitted effect of over 65% in size
Conditions: D1 receptor cell assay, antagonist mode, qHTS titration; series mostly up to 41.8 µM; activity change, negative = inhibition: at the top concentration
Description: Dopamine receptors (DARs) are involved in the etiology and/or therapy of a number of neuropsychiatric and endocrine disorders. For instance, all receptor-based antiparkinsonian drugs work via stimulating the […] DAR subtype whereas all FDA-approved antipsychotic agents are antagonists of this receptor. […] There are three different types of allosteric modulators that we are seeking, two of which will stimulate or augment receptor signaling, allosteric agonists and potentiators, while the third, allosteric antagonists, will attenuate receptor signaling. The present primary screening assay measures compound agonism by tracking calcium flux in a […], inducible Hek293 Trex D1 cell line.
Freshly passaged cells are plated in 1536 well black, clear bottom plates at a density of 4000 cells/well in 3 ul of complete media containing 1x tetracycline inducer. After an overnight incubation at 30 C in 5% CO2, cells are loaded with 2 ul of the no wash Calcium Assay Kit (ABD Bioquest) and incubated at room temperature for 30 to 90 minutes. A 10 cycle (1 second/cycle) baseline measurement is taken and then the FDSS online 1536 pintool delivers 23 nl of compound library (as well as dopamine controls) to the plate. The plate is measured for kinetically at 1 cycle/sec for 180 seconds and is considered to be the agonist portion of the assay (eg, compounds which activate a positive calcium response during this portion are flagged as potential agonists). Following the 180 second read, 1 ul of an EC80 of dopamine is delivered by an onboard pipette head. Measurements are taken kinetically for an additional 180 seconds.
% is set by controls: 0 for no effect and ±100 for the full control effect; potency is the fitted concentration of half-maximal effect.

Chain of D(1A) dopamine receptor (Homo sapiens) (P21728 whole entry, looked up): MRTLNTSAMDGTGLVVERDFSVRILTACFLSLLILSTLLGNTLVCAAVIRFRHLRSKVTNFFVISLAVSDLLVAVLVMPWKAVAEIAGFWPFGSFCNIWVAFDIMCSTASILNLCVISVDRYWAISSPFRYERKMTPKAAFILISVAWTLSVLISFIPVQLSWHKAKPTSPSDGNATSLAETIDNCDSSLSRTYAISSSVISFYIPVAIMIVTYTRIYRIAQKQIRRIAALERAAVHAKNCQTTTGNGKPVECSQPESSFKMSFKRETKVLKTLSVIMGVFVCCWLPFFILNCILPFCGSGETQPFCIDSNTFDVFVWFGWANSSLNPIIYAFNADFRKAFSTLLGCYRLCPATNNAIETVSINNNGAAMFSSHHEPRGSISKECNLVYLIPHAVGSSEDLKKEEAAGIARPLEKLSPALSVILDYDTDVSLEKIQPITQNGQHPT

Q: Which “activity change, negative = inhibition” value does the source give for COc1ccc([C@@H]2Sc3ccccc3N(CCN(C)C)C(=O)[C@@H]2OC(C)=O)cc1 here?
A: Its value is -2.31%.

Q: For CCN(CC)CCNC(=O)c1cc(S(C)(=O)=O)ccc1OC, which “activity change, negative = inhibition” value is on record?
A: The value was -16.2%.

Q: CCN(Cc1ccncc1)C(=O)C(CO)c1ccccc1 (stereo not given) was tested. Which “activity change, negative = inhibition” value did it give?
A: Its value is 8.64%.

Q: How did the “activity change, negative = inhibition” value turn out when CCc1cccc(N(C)C(N)=Nc2cccc3ccccc23)c1 was run?
A: Its value is -11.9%.

Q: For CCn1cc(C(=O)O)c(=O)c2cc3c(cc21)OCO3, which “activity change, negative = inhibition” value is on record?
A: Its value is -11.2%.

Q: O=C(O)CCCCCCCC(=O)O was tested. Which “activity change, negative = inhibition” value did it give?
A: Its value is -8.98%.

Q: Which “activity change, negative = inhibition” value does the source give for CCCC(C(=O)OCCN(CC)CC)(c1ccccc1)c1ccccc1 here?
A: The value was 14.7%.

Q: Which “activity change, negative = inhibition” value does the source give for CCOC(=O)c1cnc2c(cnn2CC)c1NN=C(C)C here?
A: The value was 4.51%.

Q: With CC(C)[N+](C)(CCOC(=O)C1c2ccccc2Oc2ccccc21)C(C)C as the molecule, how does the “activity change, negative = inhibition” value read?
A: Its value is 11.5%.

Q: With COC(=O)[C@@H](N)Cc1ccc(O)c(O)c1 as the molecule, how does the “activity change, negative = inhibition” value read?
A: The value was 1.22%.

Q: CCN1CCc2nc(N)oc2CC1 was tested. Which “activity change, negative = inhibition” value did it give?
A: Its value is 8.62%.

Q: For CO[C@@]1(NC(=O)CSCC#N)C(=O)N2C(C(=O)O)=C(CSc3nnnn3C)CS[C@@H]21, which “activity change, negative = inhibition” value is on record?
A: The value was 5.02%.

Q: CC(C)(Oc1ccc(CCNC(=O)c2ccc(Cl)cc2)cc1)C(=O)O was tested. Which “activity change, negative = inhibition” value did it give?
A: The value was -4.92%.

Q: For CCCNC(C)C(=O)Nc1ccccc1C (stereo not given), which “activity change, negative = inhibition” value is on record?
A: The value was 3.98%.

Q: CN(C)CC[C@@H](c1ccc(Br)cc1)c1ccccn1 was tested. Which “activity change, negative = inhibition” value did it give?
A: Its value is -15.5%.

Q: CN1C(=O)CC[C@H]1c1cccnc1 was tested. Which “activity change, negative = inhibition” value did it give?
A: The value was 5.38%.

Q: How did the “activity change, negative = inhibition” value turn out when C[n+]1cc2c3c(ccc2c2ccc4cc5c(cc4c21)OCO5)OCO3 was run?
A: The value was -26.2%.

Q: For COc1cc(Cc2cnc(N)nc2N)cc(OC)c1OC, which “activity change, negative = inhibition” value is on record?
A: The value was -1.31%.

Q: How did the “activity change, negative = inhibition” value turn out when c1cnc(N2CCN(Cc3ccc4c(c3)OCO4)CC2)nc1 was run?
A: Its value is -13.5%.

Q: Which Potency does the source give for CN(C)CCCN1c2ccccc2Sc2ccc(C(F)(F)F)cc21 here?
A: Its Potency is 1.26 µM (active).

Q: For CCN(CC)CCNC(=O)c1ccc(NC(C)=O)cc1, which “activity change, negative = inhibition” value is on record?
A: The value was 10.2%.

Q: For NCCCNCCSP(=O)(O)O, which “activity change, negative = inhibition” value is on record?
A: The value was -3.42%.

Q: With Nc1c2c(nc3ccccc13)CCCC2O (stereo not given) as the molecule, how does the “activity change, negative = inhibition” value read?
A: Its value is 7.22%.

Q: With NC(Cc1ccc(Cl)cc1)C(=O)O (stereo not given) as the molecule, how does the “activity change, negative = inhibition” value read?
A: Its value is 10.7%.

Q: Which “activity change, negative = inhibition” value does the source give for CCOC(=O)C1=C(C)NC(C)=C(C(=O)OC)C1c1cccc(Cl)c1Cl (stereo not given) here?
A: Its value is -0.808%.

Q: Which “activity change, negative = inhibition” value does the source give for COc1ccc2c(c1OC)C(=O)O[C@@H]2[C@H]1c2c(cc3c(c2OC)OCO3)CCN1C here?
A: Its value is -29.8%.

Q: With COCCCC/C(=N\OCCN)c1ccc(C(F)(F)F)cc1 as the molecule, how does the “activity change, negative = inhibition” value read?
A: Its value is -2.96%.

Q: With CC1=NS(=O)(=O)c2cc(Cl)ccc2N1 as the molecule, how does the “activity change, negative = inhibition” value read?
A: The value was 15%.

Q: Which Potency does the source give for CN1CCN(C2=Nc3ccccc3Oc3ccc(Cl)cc32)CC1 here?
A: The Potency was 0.398 µM (active).

Q: With Cc1ccc(S(=O)(=O)NC(=O)NN2CCCCCC2)cc1 as the molecule, how does the “activity change, negative = inhibition” value read?
A: Its value is 7.79%.

Q: CCCCCCCC/C=C\CCCCCCCC(=O)NCc1ccc(O)c(OC)c1 was tested. Which “activity change, negative = inhibition” value did it give?
A: The value was 23.2%.

Q: Which Potency does the source give for NC1=NCC2c3ccccc3Cc3ccccc3N12 (stereo not given) here?
A: The Potency was 15.8 µM (active).

Q: How did the “activity change, negative = inhibition” value turn out when COC(=O)C1=C(C)NC(C)=C(C(=O)OC(C)(C)CN(C)CCC(c2ccccc2)c2ccccc2)C1c1cccc([N+](=O)[O-])c1 (stereo not given) was run?
A: The value was 10.9%.

Q: For CC(=O)Nc1nnc(S(N)(=O)=O)s1, which “activity change, negative = inhibition” value is on record?
A: Its value is 2.35%.

Q: Which “activity change, negative = inhibition” value does the source give for c1ccc2c(c1)CCCC2C1=NCCN1 (stereo not given) here?
A: The value was 4.29%.

Q: With CN(C)CCOC(=O)COc1ccc(Cl)cc1 as the molecule, how does the “activity change, negative = inhibition” value read?
A: Its value is -6.57%.

Q: With O=C(CCNNC(=O)c1ccncc1)NCc1ccccc1 as the molecule, how does the “activity change, negative = inhibition” value read?
A: Its value is 1.89%.

Q: With O=c1[nH]c(=O)n([C@H]2C[C@H](O)[C@@H](CO)O2)cc1Br as the molecule, how does the “activity change, negative = inhibition” value read?
A: The value was 8.96%.

Q: Which “activity change, negative = inhibition” value does the source give for Brc1c(NC2=NCCN2)ccc2nccnc12 here?
A: The value was 9.8%.

Q: How did the “activity change, negative = inhibition” value turn out when C(=C\c1ccccc1)/CN1CCN(C(c2ccccc2)c2ccccc2)CC1 was run?
A: The value was 19.5%.

Source: PubChem BioAssay (NCATS)
